# Screening results as filed in PubChem BioAssay.
# ROS inducer = raises reactive oxygen species in U2OS cancer cells | U2OS ROS induction, H2DCF-DA fluorescence | actives 2% (n = 46,000) | ROS induction (% of piperlongumine), % at 10 µM; in the data active means ROS induction above about 79%, passing the limit was not always enough;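 further: 0% = DMSO vehicle median and 100% = reference compound median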
# PD-1 reverse act = reversal of PD-1 mediated T-cell inhibition | 29,000 tested, under 10 active | activation, % (test concentration not listed) | primary human CD4 T cells, PD-L1 beads, CellTiter-Glo 96 h | AID 2316; call rule not given here;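 further: 0% = median vehicle wells and 100% = positive control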
# MITF inhib = blocks MITF activity | TRPM1 promoter luciferase, luminescence, 24 h | inhibition, % (test concentration not listed) | actives 0.28% (n = 37,000) | AID 2240; in the data active means inhibition above about 85%;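 further: human melanocyte line stably carrying TRPM1 promoter luciferase reporter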
# NOMO-1 viab = STK33 inhibitor candidate reducing NOMO-1 cell viability; NOMO-1 AML viability, CellTiter-Glo luminescence, 72 h; inhibition, % (test concentration not listed); actives 7.5% (n = 37,000); in the data active means inhibition above about 80%
# YB-1 expr inh = YB-1 expression inhibition; U2OS, qRT-PCR YB-1 vs CDIP delta delta Cp, 16 h; stronger effect = higher value; zero = DMSO, each unit about twofold; delta delta Cp (YB-1 minus CDIP) (no concentration beside the values); actives 0.37% (n = 30,000);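 active means delta delta Cp rounded down to an integer at or above 3, about 3 SD of DMSO wells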;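 further: higher means less YB-1 transcript or more CDIP transcript relative to DMSO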
# * marks the source's active call; other numbers are inactive results; ? = inconclusive; nt = no result given. Many of the other results were omitted from the sample, so hits are more common in it than they were.
SMILES,ROS inducer,PD-1 reverse act,MITF inhib,NOMO-1 viab,YB-1 expr inh
CO/C1=C/C(C)=C/[C@@H](C)[C@@H](O)[C@@H](C)C/C(C)=C/C=C\[C@H](OC)[C@@H]([C@@H](C)[C@@H](O)[C@H](C)[C@@]2(O)C[C@@H](O)[C@H](C)[C@@H](C(C)C)O2)OC1=O,0.1,-33.1,-60.7,142.4*,0.0101
C[C@H]1CC[C@@H]2[C@@H](C)[C@H]3[C@H](C[C@H]4[C@@H]5CC=C6C[C@@H](O[C@@H]7O[C@H](CO)[C@H](O)[C@H](O[C@@H]8O[C@H](CO)[C@@H](O)[C@H](O)[C@H]8O)[C@H]7O[C@@H]7O[C@@H](C)[C@H](O)[C@@H](O)[C@H]7O)CC[C@]6(C)[C@H]5CC[C@]34C)N2C1,24.1,-0.2,8.0,31.9,0.109
CCN(CC)c1nc2ccccc2c(=O)n1-c1ccccc1,6.0,nt,nt,nt,nt
CCC(C)[C@H]1C(=O)O[C@H](C(C)C)C(=O)N(C)[C@@H](C(C)CC)C(=O)O[C@H](C(C)C)C(=O)N(C)[C@@H](C(C)CC)C(=O)O[C@H](C(C)C)C(=O)N1C (stereo partly specified),-25.5,-14.1,96.1*,119.2*,-0.0998
CCCCCc1cc(OC)c(CC=C(C)C)c(O)c1C(=O)O,-9.8,nt,nt,nt,-0.24
CC(C)N(C(=O)CCl)c1ccccc1,5.6,nt,13.8,110.7*,-0.294
CCOC(=S)SCc1nc2ccccc2c(=O)n1-c1ccccc1,38.4,nt,nt,nt,nt
C[C@H]1O[C@@H](O[C@H]2[C@@H](O)C[C@H](O[C@H]3[C@@H](O)C[C@H](O[C@H]4CC[C@]5(C)C6CC[C@]7(C)[C@@H](C8=CC(=O)OC8)CC[C@]7(O)C6CC[C@@H]5C4)O[C@@H]3C)O[C@@H]2C)C[C@H](O)[C@@H]1O (stereo partly specified),11.0,nt,17.0,111.2*,-0.235
O=c1c2ccccc2[se]n1-c1ccccc1,-3.2,-58.4,8.9,141.3*,-2.3
CCNCC(O)c1cccc(OC(=O)c2ccccc2C)c1 (stereo unspecified),-16.8,nt,nt,nt,nt
COC1CC(O[C@H]2CC[C@@]3(C)C(CCC4C3CC[C@]3(C)C(C5=CC(=O)OC5)CCC43O)C2)OC(C)C1OC1OC(COC2OC(CO)C(O)C(O)C2O)C(O)C(O)C1O (stereo partly specified),-7.2,-5.8,9.0,119.1*,0.449
Cc1cc(Br)c(NC(=O)C2C(C)(C)C2(C)C)c(Br)c1,1.2,-5.2,11.3,89.1*,-0.336
O=C(CCl)c1cc(Br)c(Br)s1,-8.9,-26.2,11.4,99.4*,0.53
COC(=O)c1c(C)n(CCCOC(C)C)c2c1cc(O)c1ccccc12,52.8,-2.5,13.4,3.9,nt
CC12CC[C@H]3C(CCC4(O)CC(O)CCC34O)C1(O)CCC2C1=CC(=O)OC1 (stereo partly specified),-4.6,-1.5,-13.7,6.4,-0.154
COc1ccc2c(c1OC)CN1CCc3cc4c(cc3C1C2)OCO4 (stereo unspecified),-10.3,nt,3.2,15.1,-0.288
C[C@H]1CN([C@@H](C)CO)C(=O)CCCn2cc(nn2)CO[C@@H]1CN(C)C(=O)Oc1ccc2ccccc2c1,133.7*,nt,nt,nt,-0.251
CCOC(=O)c1c(C)n(C(C)C)c2ccc(OC(=O)c3ccccc3)cc12,0.4,-1.6,12.0,5.4,0.277
CCOC(=O)c1cc(C(C)(C)C)nc(OC(=O)N(C)C)c1C#N,14.2,-0.6,-0.5,101.0*,0.113
COc1cc2c3c(c1OC)-c1c(ccc(O)c1O)CC3N(C)CC2 (stereo unspecified),-0.6,-0.5,0.4,34.6,-0.634
C/C=C(/C)C(=O)O[C@H]1C(C)=C2[C@H]([C@@H]1OC(=O)CCCCCCC)[C@@](C)(OC(C)=O)C[C@H](OC(=O)CCC)[C@@]1(O)[C@H]2OC(=O)[C@@]1(C)O,12.8,nt,104.7*,121.6*,-0.568
COC(=O)C1=CO[C@H](C)[C@@H]2CN3CCC4(C(=O)Nc5ccccc54)C3C[C@H]12 (stereo partly specified),5.0,nt,nt,nt,nt
CCN(CC)P1(=O)OC(C)(C)CC1(C)O (stereo unspecified),-4.4,0.5,-11.1,12.4,-0.126
O=C(Cn1cc(C(=O)c2ccccc2)c2ccccc21)NCC1CCCO1 (stereo unspecified),15.7,0.0,-5.7,23.0,nt
C[C@@H]1CCC/C=C/[C@H]2C[C@@H](O)C[C@@H]2[C@@H](O)/C=C\C(=O)O1,-9.6,-6.1,87.2*,108.3*,0.198
SMILES,ROS inducer,PD-1 reverse act,MITF inhib,NOMO-1 viab,YB-1 expr inh
COc1cc([C@@H]2c3cc4c(cc3[C@H](OC(C)=O)[C@H]3COC(=O)[C@@H]23)OCO4)cc(OC)c1OC,-11.3,nt,37.2,108.1*,0.618
CC(=O)Oc1ccc(/C=C/c2cc(OC(C)=O)cc(OC(C)=O)c2)cc1,12.9,nt,84.0,87.7*,0.113
CCOC(=O)C1(c2ccccc2)CCN(C(=O)c2c(C)oc3ccc(OC)cc23)CC1,80.1*,nt,nt,nt,nt
CC(=O)O[C@H]1CC[C@]2(C=O)[C@H]3CC[C@]4(C)[C@@H](C5=CC(=O)OC5)CC[C@]4(O)[C@@H]3CC[C@]2(O)C1,?,-23.4,44.5,123.7*,-0.0663
Cc1cc(C(F)F)n2nc(C(=O)Nc3ccc(Cl)cc3C(=O)c3ccccc3)nc2n1,-19.5,4.9,-2.4,-20.5,nt
c1ccc2c(CNCCc3c[nH]c4ccccc34)cccc2c1,8.6,-5.4,-5.6,106.1*,-0.289
CC1C/C=C/C2C3OC3(C)C(C)C3C(Cc4ccccc4)NC(=O)C23OC(=O)O/C=C/C(C)(O)C1=O (stereo unspecified),-5.1,-26.3,40.9,93.5*,0.0819
COc1cc2c(cc1OC)-c1c(OC)c(OC)c(N)c3c1[C@H](C2)N(C)CC3,11.9,nt,nt,nt,nt
O=C(O)C1C2CCC(O2)C1C(=O)NCCc1ccccc1 (stereo unspecified),-1.3,-12.4,32.0,68.5,nt
O=C(CCCN1CCC2(CC1)C(=O)N(Cc1cccc(F)c1)CN2c1ccccc1)c1ccc(F)cc1,44.0,nt,76.4,91.1*,-0.33
Fc1ccc(Sc2c(F)c(F)nc(N3CCNCC3)c2F)cc1,-10.6,nt,nt,nt,nt
COC(=O)C12CC3CC(C(C)O)C1N(CCc1c2[nH]c2ccc(OC)cc12)C3 (stereo unspecified),13.5,0.6,8.9,29.7,-0.562
CCc1cccc(C)c1N(C(=O)CCl)C(C)COC (stereo unspecified),0.8,nt,3.2,13.5,-0.0454
